# Laboratory results published in PubChem BioAssay AID1159580 (chemical genetic matrix, 2015).
# In all, about 5,500 compounds went through this assay and about 2,000 (36%) were called active. Roughly 18% stayed inconclusive and do not appear here. This is one part of the list. A number with no mark means an inactive call. Rule as the data show it: active = normalized growth mostly below about 0.91 (no sharp cut-off); inconclusive = no clear call, values can overlap the other calls; inactive = mostly above about 0.92.
# Assay: chemical genetic growth profiling, strain panel (AID 1159580);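 also: tested at 20 µM; growth read once vehicle control cultures reached saturation at 30 °C; 1 = growth at the plate median or of vehicle wells; lower values mean less growth of the strain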
# Conditions: S. cerevisiae deletion strains, growth OD
smiles,measurement,setting,value
CC1(C)CCC2(C(=O)O)CCC3(C)C(=CCC4C5(C)CCC(O)C(C)(C)C5C(O)CC43C)C2C1 (stereo not given),normalized growth,"locus YAL021C, strain ccr4, hits give low values",1
same,normalized growth,"locus YAL026C, strain drs2, hits give low values",1.04
same,normalized growth,"locus YAL030W, strain snc1, hits give low values",1.03
same,normalized growth,"locus YBL061C, strain skt5, hits give low values",1.03
same,normalized growth,"locus YBR009C, strain hhf1, hits give low values",1.02
same,normalized growth,"locus YBR023C, strain chs3, hits give low values",1.04
same,normalized growth,"locus YBR171W, strain sec66, hits give low values",1.05
same,normalized growth,"locus YBR231C, strain swc5, hits give low values",1.03
same,normalized growth,"locus YBR279W, strain paf1, hits give low values",1.03
same,normalized growth,"locus YCL011C, strain gbp2, hits give low values",1.02
same,normalized growth,"locus YCL016C, strain dcc1, hits give low values",1.01
same,normalized growth,"locus YCL069W, strain vba3, hits give low values",1.03
same,normalized growth,"locus YCR088W, strain abp1, hits give low values",1.04
same,normalized growth,"locus YDL005C, strain med2, hits give low values",0.246 (active)
same,normalized growth,"locus YDL040C, strain nat1, hits give low values",1.04
same,normalized growth,"locus YDR001C, strain nth1, hits give low values",1.03
same,normalized growth,"locus YDR069C, strain doa4, hits give low values",1.11 [resistant] (active)
same,normalized growth,"locus YDR137W, strain rgp1, hits give low values",0.871
same,normalized growth,"locus YDR159W, strain sac3, hits give low values",1.01
same,normalized growth,"locus YDR195W, strain ref2",1.06
same,normalized growth,"locus YDR297W, strain sur2, hits give low values",1.04
same,normalized growth,"locus YDR334W, strain swr1, hits give low values",1.04
same,normalized growth,"locus YDR335W, strain msn5, hits give low values",1.01
same,normalized growth,"locus YDR392W, strain spt3, hits give low values",0.966
same,normalized growth,"locus YEL003W, strain gim4, hits give low values",1.01
same,normalized growth,"locus YEL037C, strain rad23, hits give low values",1.02
same,normalized growth,"locus YER015W, strain faa2, hits give low values",1.03
same,normalized growth,"locus YER016W, strain bim1, hits give low values",1.04
same,normalized growth,"locus YER111C, strain swi4, hits give low values",1.02
same,normalized growth,"locus YER155C, strain BEM2 (second series), hits give low values",1.03
same,normalized growth,"locus YFR010W, strain ubp6, hits give low values",1.06
same,normalized growth,"locus YGL167C, strain pmr1, hits give low values",1.05
same,normalized growth,"locus YGL173C, strain kem1, hits give low values",1.03
same,normalized growth,"locus YGL227W, strain vid30, hits give low values",1.04
same,normalized growth,"locus YGL240W, strain doc1, hits give low values",0.961
same,normalized growth,"locus YGL253W, strain hxk2, hits give low values",1.04
same,normalized growth,"locus YHR013C, strain ard1, hits give low values",1.12
same,normalized growth,"locus YHR027C, strain rpn1, hits give low values",1.04
same,normalized growth,"locus YHR142W, strain chs7, hits give low values",1.02
same,normalized growth,"locus YJL092W, strain hpr5, hits give low values",1.04
same,normalized growth,"locus YJL095W, strain BCK1 (second series), hits give low values",1.05
same,normalized growth,"locus YJL115W, strain asf1, hits give low values",1.03
same,normalized growth,"locus YJL129C, strain trk1, hits give low values",0.972
same,normalized growth,"locus YJL154C, strain vps35, hits give low values",1.02
same,normalized growth,"locus YJL164C, strain tpk1, hits give low values",1.02
same,normalized growth,"locus YJL166W, strain qcr8, hits give low values",1.02
same,normalized growth,"locus YJL187C, strain SWE1, hits give low values",1.03
same,normalized growth,"locus YKL160W, strain elf1, hits give low values",1.03
same,normalized growth,"locus YKR026C, strain gcn3, hits give low values",1.05
same,normalized growth,"locus YKR091W, strain srl3, hits give low values",1.03
same,normalized growth,"locus YLL001W, strain dnm1, hits give low values",1.02
same,normalized growth,"locus YLL026W, hits give low values",1.03
same,normalized growth,"locus YLL041C, strain sdh2, hits give low values",1.05
same,normalized growth,"locus YLR027C, strain aat2, hits give low values",1.04
same,normalized growth,"locus YLR221C, strain rsa3, hits give low values",1.03
same,normalized growth,"locus YLR258W, strain gsy2, hits give low values",1.02
same,normalized growth,"locus YLR262C, strain YPT6 (second series), hits give low values",0.938
same,normalized growth,"locus YLR320W, strain mms22, hits give low values",1.02
same,normalized growth,"locus YLR342W, strain FKS1, hits give low values",1.04
same,normalized growth,"locus YLR357W, strain rsc2, hits give low values",1.01
same,normalized growth,"locus YLR370C, strain arc18, hits give low values",1.04
same,normalized growth,"locus YLR384C, strain iki3, hits give low values",1.04
same,normalized growth,"locus YML120C, strain ndi1, hits give low values",1.02
same,normalized growth,"locus YMR058W, strain fet3, hits give low values",1.01
same,normalized growth,"locus YMR125W, strain sto1, hits give low values",1.03
same,normalized growth,"locus YMR129W, hits give low values",1.03
same,normalized growth,"locus YMR205C, strain PFK2, hits give low values",1.02
same,normalized growth,"locus YMR231W, strain pep5, hits give low values",1.02
same,normalized growth,"locus YNL071W, strain lat1, hits give low values",1.05
same,normalized growth,"locus YNL209W, strain ssb2, hits give low values",1.04
same,normalized growth,"locus YNL248C, strain rpa49, hits give low values",1.01
same,normalized growth,"locus YNL322C, strain KRE1 (second series), hits give low values",1.05
same,normalized growth,"locus YNR049C, strain mso1, hits give low values",1.04
same,normalized growth,"locus YOR001W, strain rrp6, hits give low values",0.964
same,normalized growth,"locus YOR070C, strain gyp1, hits give low values",1.03
same,normalized growth,"locus YOR080W, strain dia2, hits give low values",1.04
same,normalized growth,"locus YOR083W, strain WHI5, hits give low values",1.02
same,normalized growth,"locus YOR106W, strain vam3, hits give low values",0.901
same,normalized growth,"locus YOR265W, strain rbl2, hits give low values",1.02
same,normalized growth,"locus YOR270C, strain vph1, hits give low values",0.911
same,normalized growth,"locus YOR290C, strain snf2, hits give low values",0.991
same,normalized growth,"locus YPL051W, strain arl3, hits give low values",0.992
same,normalized growth,"locus YPL078C, strain atp4, hits give low values",1.01
same,normalized growth,"locus YPL106C, strain sse1, hits give low values",1.03
same,normalized growth,"locus YPL240C, strain hsp82, hits give low values",1.03
